Screening results from PubChem.
GPR151 ag: activators of human GPR151, primary screen, cell-based, PathHunter beta-arrestin, luminescence; PathHunter beta-arrestin GPR151 cells; actives 1% (n = 650,000); activation, % at 11.2 µM; in the data active means activation above about 4.9%;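 further: 0% = median of compound wells and 100% = cells with positive control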
Target sequence (Q8TDV0 whole entry, looked up): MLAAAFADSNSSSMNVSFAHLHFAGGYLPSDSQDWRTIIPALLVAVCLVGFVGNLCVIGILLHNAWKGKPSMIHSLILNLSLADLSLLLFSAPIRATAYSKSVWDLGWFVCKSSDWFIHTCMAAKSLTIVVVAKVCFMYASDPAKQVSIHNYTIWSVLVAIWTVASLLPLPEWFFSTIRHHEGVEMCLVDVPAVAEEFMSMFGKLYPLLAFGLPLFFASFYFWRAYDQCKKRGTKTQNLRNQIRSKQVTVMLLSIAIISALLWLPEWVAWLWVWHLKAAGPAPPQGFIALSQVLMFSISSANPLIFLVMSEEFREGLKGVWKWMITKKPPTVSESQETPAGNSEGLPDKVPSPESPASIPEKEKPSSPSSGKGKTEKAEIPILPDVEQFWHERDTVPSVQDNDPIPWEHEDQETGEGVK
FBW7 activator: FBW7 E3 ligase activators, primary screen, biochemical, AlphaScreen, human; normalized activity (activation), % at 26.1 µM; actives 0.13% (n = 650,000); AlphaScreen FBW7–phospho-cyclin E peptide binding, activator screen; F-box/WD repeat-containing protein 7 (Homo sapiens), Q969H0; in the data active means normalized activity above about 1.9%;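 further: purified mutant Fbw7 with reduced substrate affinity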
TEAD-YAP inh: TEAD-YAP interaction inhibition, primary screen, TEAD-YAP interaction inhibitor project, luminescence, HEK-TIYL cells; actives 1.4% (n = 640,000); inhibition, % at 9.12 µM; TEAD-Gal4/YAP UAS-luciferase luminescence; in the data active means inhibition above about 32%;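 further: 0% = median of test compound wells and 100% = reference inhibitor wells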
MITF inh: MITF inhibitors, primary screen, biochemical, AlphaScreen, human. AlphaScreen MITF homodimerization, bead proximity signal. inhibition, % at 2.6 µM. actives 0.91% (n = 650,000). AID 1259374, 2018; in the data active means inhibition above about 50%;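 further: 0% = vehicle wells with protein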
The depositor's hits bear a star; . = not tested or not shown; ! = not confirmed by another sample. This is a sample that favours compounds with a hit; in the whole collection about 3.5% have one here.

SMILES	GPR151 ag	FBW7 activator	TEAD-YAP inh	MITF inh
COc1ccc(OC)c(C2=NCC(=O)Nc3c2oc2ccc(Cl)cc32)c1	3	0	59*	11
COC(=O)C1(C#N)CC2c3ccccc3C1c1ccccc12 (stereo not given)	3	0	3	-1
CCOC(=O)C1=C(NC(=S)NC(=O)c2ccccc2)c2ccccc2CC12CCCC2	0	0	41*	17
O=C1NC(=S)N(c2ccc(Cl)cc2)C(=O)/C1=C\c1ccc([N+](=O)[O-])o1	1	0	6	68*
Cc1ccc(OCc2c(C(=O)NC3CC3)c(=O)cc(C)n2CCN2CCOCC2)cc1	1	0	6	5
c1ccc2c(CN3CCC(N4CCCC4)CC3)c[nH]c2c1	1	0	5	3
COC(=O)C[C@@](O)(CCC(C)(C)O)C(=O)O[C@@H]1C(OC)=C[C@]23CCCN2CCc2cc4c(cc2[C@@H]13)OCO4	-2	1	101*	7
O=C(Nc1nc(C23CC4CC(CC(C4)C2)C3)cs1)c1c(O)c2c(n(Cc3ccco3)c1=O)CCCC2	1	0	-2	-4
CCn1cnc2c(Nc3cccc(Cl)c3)nc(N[C@@H]3CCCC[C@@H]3N)nc21	2	0	46*	-4
COc1ccc(N2C(=O)/C(=C/c3ccc(Br)o3)C(=O)NC2=S)cc1	-1	0	9	60*
Fc1ccc(F)c(CN2CCN(Cc3ccccc3)CC2)c1	4	0	-2	-2
COc1ccc(N2CCN(CCC#N)CC2)cc1	0	0	0	57*
c1ccc(CCN2CCc3nc4ncccc4cc3C2)cc1	0	0	-15	-2
CC(=O)OC1CCC23C(=O)OC45CCC(C6=CC(=O)OC6)C4(C)CCC2C5CCC3(O)C1 (stereo not given)	2	0	102*	-6
C=CCOc1ccc(/C=C(\C)[N+](=O)[O-])cc1OC	0	0	42*	3
CCOC(=O)C12OC1(c1ccc(CC)cc1)C(=O)c1ccccc1C2=O (stereo not given)	0	0	37*	21
O=C(O)COc1ccccc1/C=C1\C(=O)NC(=O)N(c2ccc(O)cc2)C1=O	0	0	6	75*
CCOC(=O)N1CCN(CC(=O)Nc2ccc([N+](=O)[O-])cc2C(=O)c2ccccc2)CC1	-2	0	-18	-1
Cc1nn(-c2ccccc2)c(Cl)c1C=C1C(=O)NC(=O)NC1=O	1	-1	-6	6
C[C@H](N)[C@H](O)c1ccccc1	-3	0	-2	-11
CCN1CCN(Cc2cc(OC)c(OC)cc2Br)CC1	0	0	-1	4
O=C(Nc1cccc(C(F)(F)F)c1)c1cc(Cl)ccc1O	-1	0	78*	4
CCOc1ccc(C(=O)C(CN2CCCC2)c2ccccc2)cc1 (stereo not given)	0	0	4	-22
O=C1NC(=O)C(=Cc2ccc(OCc3cccc(C(=O)O)c3)cc2)C(=O)N1	-8	0	71*	-3
O=c1c2ccccc2nc(/C=C/c2ccc([N+](=O)[O-])o2)n1-c1cccc(O)c1	0	0	34*	3
SMILES	GPR151 ag	FBW7 activator	TEAD-YAP inh	MITF inh
CC(C)(C)n1cc(C(=O)c2ccccc2O)cn1	1	0	-35	9
CC1=[N+](C)c2c(ccc3ccccc23)C1(C)C	1	0	60*	26
CCCCC/C=C\C/C=C\C/C=C\C/C=C\CCCC(=O)NC[C@@H](C)O	0	.	.	13
O=C1C(=O)c2ccccc2-c2ccccc21	1	-1	99*	16
Cc1ccc2c(c1)c(=O)c1c3n2CCN(CC(N)=O)C3CC1 (stereo not given)	0	0	-9	21
NC(=NCCCC(NC(=O)c1ccco1)C(=O)O)N[N+](=O)[O-] (stereo not given)	-1	0	5	23
Cc1nc2c(=O)n(C)c(=O)nc-2n(C)n1	-6	-2	100*	22
CC1=C(C(=O)OC(C)C)C2(C(=O)N(CC(N)=O)c3ccccc32)C(C#N)=C(N)O1 (stereo not given)	0	0	-7	4
